For some assays here: Results with a measured potency or affinity are listed apart.
What was measured:
Design in all cases: scale not given: direction of the effect not stated beside the values
[1] = target: Protein translocase subunit SecA (Escherichia coli (strain K12)) (UniProt P10408); experiment: Assay to Identify E. coli SecA ATPase Inhibitors; assay type: functional; settings: 30 µM
[2] = target: T1, Ubiquitin-activating enzyme e1, putative (Leishmania donovani (strain BPK282A1)) (UniProt E9BSI1); experiment: Leishmania donovani Ubiquitin Activating Enzyme (LdE1); assay type: functional; settings: 30 µM
T1 sequence (whole entry): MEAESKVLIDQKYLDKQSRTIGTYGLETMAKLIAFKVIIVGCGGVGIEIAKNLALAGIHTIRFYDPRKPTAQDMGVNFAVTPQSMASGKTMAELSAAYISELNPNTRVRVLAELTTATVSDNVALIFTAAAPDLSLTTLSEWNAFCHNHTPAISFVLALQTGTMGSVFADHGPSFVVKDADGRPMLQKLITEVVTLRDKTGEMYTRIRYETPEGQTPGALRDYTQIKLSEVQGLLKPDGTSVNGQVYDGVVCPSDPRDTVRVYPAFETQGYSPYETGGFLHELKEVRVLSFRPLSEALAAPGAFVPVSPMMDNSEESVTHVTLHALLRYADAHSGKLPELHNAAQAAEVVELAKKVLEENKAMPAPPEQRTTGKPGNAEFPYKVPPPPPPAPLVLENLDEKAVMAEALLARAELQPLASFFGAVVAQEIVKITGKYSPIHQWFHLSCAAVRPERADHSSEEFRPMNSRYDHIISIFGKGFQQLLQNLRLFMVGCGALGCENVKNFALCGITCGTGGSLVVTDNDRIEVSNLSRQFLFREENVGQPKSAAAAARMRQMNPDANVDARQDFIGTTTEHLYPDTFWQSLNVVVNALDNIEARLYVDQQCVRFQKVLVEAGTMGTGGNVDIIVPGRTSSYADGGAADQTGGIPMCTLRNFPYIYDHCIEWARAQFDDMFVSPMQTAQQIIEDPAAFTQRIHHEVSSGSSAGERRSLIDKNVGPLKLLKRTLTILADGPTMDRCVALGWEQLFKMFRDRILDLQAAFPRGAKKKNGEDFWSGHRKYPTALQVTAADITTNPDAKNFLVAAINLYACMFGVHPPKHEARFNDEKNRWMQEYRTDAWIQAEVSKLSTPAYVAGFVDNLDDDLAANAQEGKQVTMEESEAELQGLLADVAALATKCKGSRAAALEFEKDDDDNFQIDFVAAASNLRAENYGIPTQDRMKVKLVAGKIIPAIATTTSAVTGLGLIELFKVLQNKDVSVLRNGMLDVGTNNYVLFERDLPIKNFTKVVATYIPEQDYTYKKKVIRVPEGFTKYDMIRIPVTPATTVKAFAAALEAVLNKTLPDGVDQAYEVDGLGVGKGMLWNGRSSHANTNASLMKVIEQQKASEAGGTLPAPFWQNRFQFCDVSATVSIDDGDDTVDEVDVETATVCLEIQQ

[3] = target: AMP-activated protein kinase, AMPK (Homo sapiens) (UniProt P54646+O43741+P54619+Q9UGJ0+Q9Y478+Q13131+Q9UGI9); experiment: AMP-dependent Kinase enzyme assay. An in vitro enzyme assay that detects ADP turnover that is directly proportional to AMPK activity. This uses naive AMPK that is activated during the assay with MK-8722; assay type: functional; settings: 30 µM
[4] = target: Sialic acid-binding Ig-like lectin 9 (Homo sapiens) (UniProt Q9Y336); experiment: Hs-Siglec9 ALPHAscreen SOP 20170721; settings: 10 µM
Trypanosoma cruzi = experiment: Trypanosoma cruzi phosphomannomutase and mannose-1-phosphate guanylyltransferase assay; assay type: functional; settings: 10 µM
[5] = target: T2, Arginase-2, mitochondrial (Homo sapiens) (UniProt P78540); experiment: in vitro enzyme assay to detect the production of urea directly proportional to the activity of Arginase II; assay type: functional; settings: 33.3 µM; further: in the data most compounds retested in dose-response had high values
T2 sequence (whole entry): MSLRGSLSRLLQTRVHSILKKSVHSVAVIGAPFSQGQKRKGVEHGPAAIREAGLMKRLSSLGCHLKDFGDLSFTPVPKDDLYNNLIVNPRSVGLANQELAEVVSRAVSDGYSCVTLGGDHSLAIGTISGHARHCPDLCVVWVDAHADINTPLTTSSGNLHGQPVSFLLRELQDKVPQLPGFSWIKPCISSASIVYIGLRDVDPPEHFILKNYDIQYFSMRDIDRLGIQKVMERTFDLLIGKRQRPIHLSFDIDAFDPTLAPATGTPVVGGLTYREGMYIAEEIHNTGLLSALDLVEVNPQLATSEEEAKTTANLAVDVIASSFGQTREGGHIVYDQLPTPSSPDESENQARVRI

[6] = target: T3, Proteasome subunit beta (Trypanosoma cruzi) (UniProt O96673); experiment: Trypanosoma cruzi proteasome chymotrypsin-like activity (TcProtChymo) assay.; further: in the data most compounds retested in dose-response had high values; assay type: functional; settings: 9.37 µM
T3 sequence (whole entry): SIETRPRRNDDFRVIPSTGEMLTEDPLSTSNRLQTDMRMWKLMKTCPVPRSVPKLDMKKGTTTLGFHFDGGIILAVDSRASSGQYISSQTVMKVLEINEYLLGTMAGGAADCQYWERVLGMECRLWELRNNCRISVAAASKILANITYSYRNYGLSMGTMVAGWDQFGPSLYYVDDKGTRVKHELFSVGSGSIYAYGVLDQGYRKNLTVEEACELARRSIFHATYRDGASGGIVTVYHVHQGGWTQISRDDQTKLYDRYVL

Homo sapiens = organism: Homo sapiens; experiment: To identify inhibition of the IFN signalling (Jak-Stat) pathway via expression of an eGFP reporter gene under the control of an IFN-stimulated response element (ISRE) containing MxA promoter.; assay type: functional; settings: 30 µM
[7] = target: T4, Tyrosyl-tRNA synthetase, putative (Trypanosoma cruzi (strain CL Brener)) (UniProt Q4DSP6); experiment: Trypanosoma cruzi tyrosyl tRNA synthetase (TcYRS) _High Tyrosine SOP; assay type: functional; settings: 30 µM; further: in the data most compounds retested in dose-response had high values
T4 sequence (whole entry): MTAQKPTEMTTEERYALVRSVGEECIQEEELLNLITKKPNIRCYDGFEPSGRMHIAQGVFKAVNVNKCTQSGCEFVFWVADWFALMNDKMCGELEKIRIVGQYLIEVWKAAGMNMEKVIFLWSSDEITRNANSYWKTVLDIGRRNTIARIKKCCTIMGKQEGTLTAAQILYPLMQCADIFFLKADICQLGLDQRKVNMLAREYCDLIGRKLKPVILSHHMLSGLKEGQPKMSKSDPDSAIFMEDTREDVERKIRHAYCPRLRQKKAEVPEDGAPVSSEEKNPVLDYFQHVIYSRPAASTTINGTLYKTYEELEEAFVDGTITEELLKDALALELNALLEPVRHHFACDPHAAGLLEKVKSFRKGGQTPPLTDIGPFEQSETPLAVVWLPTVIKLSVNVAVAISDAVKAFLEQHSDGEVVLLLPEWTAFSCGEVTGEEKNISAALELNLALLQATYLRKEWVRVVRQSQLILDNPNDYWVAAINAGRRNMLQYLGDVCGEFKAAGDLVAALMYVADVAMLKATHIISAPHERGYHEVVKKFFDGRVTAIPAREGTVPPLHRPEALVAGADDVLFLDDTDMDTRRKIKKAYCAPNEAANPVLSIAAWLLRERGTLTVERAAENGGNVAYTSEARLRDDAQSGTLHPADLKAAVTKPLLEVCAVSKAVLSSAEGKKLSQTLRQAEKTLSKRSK

[8] = target: T4, Tyrosyl-tRNA synthetase, putative (Trypanosoma cruzi (strain CL Brener)); experiment: Trypanosoma cruzi tyrosyl tRNA synthetase (TcYRS) SOP; assay type: functional; settings: 30 µM
[9] = target: Chromo domain-containing protein 1 (Saccharomyces cerevisiae (strain ATCC 204508 / S288c) (Baker's yeast)) (UniProt P32657); experiment: ScCHD-1 Enzyme Inhibition Assay; assay type: functional; settings: 30 µM; further: in the data most compounds retested in dose-response had high values
Chain of Chromo domain-containing protein 1 (Saccharomyces cerevisiae (strain ATCC 204508 / S288c) (Baker's yeast)) (P32657 whole entry, the tested form may be a part): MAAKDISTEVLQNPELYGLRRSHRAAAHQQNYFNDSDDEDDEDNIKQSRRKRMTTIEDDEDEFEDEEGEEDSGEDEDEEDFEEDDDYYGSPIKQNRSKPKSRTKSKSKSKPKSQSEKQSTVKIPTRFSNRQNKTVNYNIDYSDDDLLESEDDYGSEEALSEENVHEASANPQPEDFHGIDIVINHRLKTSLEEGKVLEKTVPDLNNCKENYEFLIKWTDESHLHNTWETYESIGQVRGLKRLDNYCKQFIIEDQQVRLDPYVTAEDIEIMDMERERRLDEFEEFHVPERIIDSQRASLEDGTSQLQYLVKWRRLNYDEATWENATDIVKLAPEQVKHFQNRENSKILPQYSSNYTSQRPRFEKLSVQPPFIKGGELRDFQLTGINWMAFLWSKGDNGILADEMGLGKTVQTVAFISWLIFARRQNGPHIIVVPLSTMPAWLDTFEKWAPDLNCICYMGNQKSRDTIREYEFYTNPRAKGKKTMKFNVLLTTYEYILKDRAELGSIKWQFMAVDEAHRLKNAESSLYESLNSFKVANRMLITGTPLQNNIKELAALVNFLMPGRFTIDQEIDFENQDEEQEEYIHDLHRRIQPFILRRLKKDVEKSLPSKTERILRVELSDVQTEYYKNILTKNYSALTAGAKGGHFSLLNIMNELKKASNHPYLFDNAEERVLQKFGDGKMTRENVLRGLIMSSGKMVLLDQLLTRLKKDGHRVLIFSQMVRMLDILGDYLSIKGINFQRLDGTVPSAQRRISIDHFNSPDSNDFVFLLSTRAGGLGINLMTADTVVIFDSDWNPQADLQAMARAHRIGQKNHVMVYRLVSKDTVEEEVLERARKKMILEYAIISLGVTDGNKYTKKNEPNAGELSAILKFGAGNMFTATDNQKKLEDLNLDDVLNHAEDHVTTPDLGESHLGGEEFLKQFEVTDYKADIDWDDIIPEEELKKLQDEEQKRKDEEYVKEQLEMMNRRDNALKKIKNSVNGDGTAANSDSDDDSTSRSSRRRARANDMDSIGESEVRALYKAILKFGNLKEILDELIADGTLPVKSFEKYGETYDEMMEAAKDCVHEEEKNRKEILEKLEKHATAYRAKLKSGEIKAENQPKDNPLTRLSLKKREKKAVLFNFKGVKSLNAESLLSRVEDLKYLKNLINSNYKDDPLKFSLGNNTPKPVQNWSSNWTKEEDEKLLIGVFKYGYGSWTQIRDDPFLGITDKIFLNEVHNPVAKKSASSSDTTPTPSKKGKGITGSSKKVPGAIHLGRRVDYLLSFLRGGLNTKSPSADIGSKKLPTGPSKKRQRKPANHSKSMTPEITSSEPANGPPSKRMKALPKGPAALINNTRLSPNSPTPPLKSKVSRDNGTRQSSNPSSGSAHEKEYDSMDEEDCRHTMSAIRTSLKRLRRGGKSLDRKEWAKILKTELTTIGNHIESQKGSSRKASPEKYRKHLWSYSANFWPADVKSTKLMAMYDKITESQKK

Chain of Protein translocase subunit SecA (Escherichia coli (strain K12)) (P10408 whole entry): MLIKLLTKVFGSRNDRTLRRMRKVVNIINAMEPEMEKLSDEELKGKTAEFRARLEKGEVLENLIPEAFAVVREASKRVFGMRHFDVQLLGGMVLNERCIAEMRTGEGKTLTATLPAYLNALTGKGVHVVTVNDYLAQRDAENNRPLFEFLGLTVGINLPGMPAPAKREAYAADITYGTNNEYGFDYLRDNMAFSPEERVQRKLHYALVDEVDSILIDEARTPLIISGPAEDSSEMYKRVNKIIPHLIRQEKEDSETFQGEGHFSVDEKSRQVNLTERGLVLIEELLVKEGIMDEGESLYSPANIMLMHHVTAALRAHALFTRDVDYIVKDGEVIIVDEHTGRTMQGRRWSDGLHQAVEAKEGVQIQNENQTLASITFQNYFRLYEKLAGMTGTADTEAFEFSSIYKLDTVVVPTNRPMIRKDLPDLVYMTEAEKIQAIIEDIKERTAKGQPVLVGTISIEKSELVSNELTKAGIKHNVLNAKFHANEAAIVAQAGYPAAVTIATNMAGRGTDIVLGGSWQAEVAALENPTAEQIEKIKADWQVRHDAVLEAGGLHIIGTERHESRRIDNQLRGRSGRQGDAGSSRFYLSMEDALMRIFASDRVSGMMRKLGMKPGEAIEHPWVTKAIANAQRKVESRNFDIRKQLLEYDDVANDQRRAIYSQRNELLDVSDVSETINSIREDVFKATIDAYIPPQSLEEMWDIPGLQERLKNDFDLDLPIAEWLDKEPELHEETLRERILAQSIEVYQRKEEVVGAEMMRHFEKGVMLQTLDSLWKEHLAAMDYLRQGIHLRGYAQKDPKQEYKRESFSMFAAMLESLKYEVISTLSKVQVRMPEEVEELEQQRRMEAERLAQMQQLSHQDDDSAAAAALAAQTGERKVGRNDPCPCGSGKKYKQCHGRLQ
Chain of Sialic acid-binding Ig-like lectin 9 (Homo sapiens) (Q9Y336 whole entry): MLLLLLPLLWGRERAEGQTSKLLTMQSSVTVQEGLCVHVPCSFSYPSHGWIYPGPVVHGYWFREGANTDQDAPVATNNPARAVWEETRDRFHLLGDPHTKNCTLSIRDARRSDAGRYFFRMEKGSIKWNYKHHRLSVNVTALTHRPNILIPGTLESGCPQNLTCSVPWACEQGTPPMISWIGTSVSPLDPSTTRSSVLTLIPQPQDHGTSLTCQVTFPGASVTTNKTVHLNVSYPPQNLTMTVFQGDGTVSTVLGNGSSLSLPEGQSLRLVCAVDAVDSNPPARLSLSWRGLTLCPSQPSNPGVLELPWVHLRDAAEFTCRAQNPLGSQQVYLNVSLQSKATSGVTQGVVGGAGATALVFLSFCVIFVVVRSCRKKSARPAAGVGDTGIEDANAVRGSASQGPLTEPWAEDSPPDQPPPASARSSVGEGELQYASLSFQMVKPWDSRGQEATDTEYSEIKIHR

Row | Compound | Percent Effect [1] | Percent Effect [2] | Percent Effect [3] | Percent Effect [4] | Percent Effect (Trypanosoma cruzi) | Percent Effect [5] | Percent Effect [6] | Percent Effect (Homo sapiens) | Percent Effect [7] | Percent Effect [8] | Percent Effect [9]
1 | CN1CC(=O)N(c2cccc(F)c2)CC12CCN(S(C)(=O)=O)C2 (configuration not stated) | -4.45% | 10.8% | 2.57% | 0.944% | -1.07% | 3.5% | 18.8% | -6.25% | 4.32% | 10.3% | -1.22%
2 | CC(OCC(F)(F)F)C(=O)N1CCCCC1 (configuration not stated) | -5.31% | 0% | -0.316% | -2.51% | -0.783% | -2.27% | -1.77% | 19.4% | 1.07% | 2.5% | 0.868%
3 | CN(Cc1ccco1)Cc1ccccc1CNC(=O)c1ccc[nH]1 | 0.847% | -10.8% | -0.911% | 10% | 2.32% | 14.3% | 9.31% | 19.5% | 3.7% | 12.2% | -4.76%
4 | O=C(c1ccc(C2CCCO2)s1)N1CCS(=O)(=O)CC1 (configuration not stated) | -1.4% | 18.9% | -2.69% | 22.7% | 9.07% | 1.91% | 17.1% | 6.53% | 4.76% | 17.1% | -2.6%
5 | O=C(COCC1CC1)N1CCCC(n2ccnc2)C1 (configuration not stated) | -2.64% | 11.4% | 1.59% | -0.338% | -1.33% | 2.37% | 9.26% | 5.7% | 1.04% | 5.06% | -21.1%
6 | CCOC(=O)c1c(NC(=O)CN2CCN(C(C)=O)CC2)sc2c1CCC2 | -3.66% | 7.89% | 9.52% | 4.99% | -0.0974% | -1.18% | 7% | -11.1% | 4.25% | 13% | -4.6%
7 | Cc1ccc2c(ccn2CCC(=O)NC[C@@H]2CCCN3CCCC[C@H]23)c1 | -5.55% | 12% | -3.71% | 5.07% | 4.71% | -6.87% | 14.1% | -2.77% | 3.17% | 10.3% | -4.06%
8 | CC(C)CCN1Cc2c(C(=O)O)ncn2-c2ccccc2S1(=O)=O | 0.538% | 16.2% | 16.3% | -10.3% | -3.42% | 0.319% | 10.7% | 10.4% | 4.32% | 10.3% | -8.5%
9 | CC(NC(=O)NCC1(O)CCC1)c1ccc(OCC2CC2)c(F)c1 (configuration not stated) | -6.25% | 10.5% | 0.839% | 9.9% | 1.85% | -24.9% | 10.3% | 14% | 3.19% | 7.79% | -3.31%
10 | CC[C@H](C)[C@H](NC(=O)c1ccccc1-n1cnnn1)C(=O)OC | -2.24% | -4% | 6.42% | -4.83% | -14.2% | -9.33% | 1.85% | -2.35% | -1.06% | -12.8% | 1.23%
11 | CNc1nc(CNC(=O)Nc2cccc(F)c2C)cs1 | -0.623% | -2.63% | -1.93% | 5.4% | -1.32% | 1.15% | 5.18% | 8.24% | 1.47% | -2.44% | 5.82%
12 | Cc1noc(C)c1-c1cccc(CC2CCN(C(=O)CCC(=O)O)C2)n1 (configuration not stated) | -2.58% | 6.76% | 5.24% | 4.95% | 3.16% | 0.696% | 3.28% | -7.92% | 1.07% | 3.9% | -9.71%
13 | CC(=O)c1cc(CN2C[C@H]3CC[C@@H]2CN(S(=O)(=O)N(C)C)C3)cs1 | -5.56% | 15.3% | -10.7% | 36% | 7.68% | 6.18% | 5.96% | 4.65% | 7.37% | 10.3% | -3.04%
14 | Cc1cc(F)c(S(=O)(=O)NCCCN2CCC(O)CC2)cc1F | 0.398% | 5.2% | 5.04% | -1.8% | -10.9% | -24.8% | 15.8% | 19.9% | -1.07% | 1.24% | -1.88%
15 | COc1cc(C)nc(N2CCN(Cc3nccn3C)CC2)n1 | -2.16% | 9.72% | 3.08% | -2.82% | -0.875% | 1.32% | 10.3% | 0.819% | 2.1% | 2.56% | -3.1%
16 | CCC1(CC)Cc2ccccc2-c2nc(CN(C)C)nc(O)c21 | -3.62% | 10.5% | 5% | 4.55% | 0.292% | -5.92% | 12.8% | 14.4% | 5.32% | 10.4% | -3.79%
17 | O=C(NCC1CC1)C1CN(C(=O)c2cccnc2)CC12CCOCC2 (configuration not stated) | -0.919% | 13% | 2.21% | 6.47% | -0.296% | -0.645% | 13.6% | 18.6% | 5.29% | 14.1% | -4.19%
18 | O=C(Nc1cccc(Cl)c1)c1nn(C2CCS(=O)(=O)C2)c2c1CCCC2 (configuration not stated) | -5% | -7.89% | 10.5% | 6.51% | -1.27% | -3.55% | 12.4% | -5.46% | -1.06% | 2.6% | -5.58%
19 | Cc1cc(C)nc(N2CCN(C(=O)c3cc(Cl)c[nH]3)CC2)n1 | -3.35% | 8.22% | -2.54% | 4.32% | 0.595% | -3.99% | 17.2% | -6.92% | 10.4% | 16.1% | -1.43%
20 | COCc1ccccc1CNc1cc(N2CCCC2CO)ncn1 (configuration not stated) | -4.86% | 18.2% | -4.12% | 3.3% | -2.43% | 1.07% | 11.7% | 7.92% | 5.83% | 19.5% | -6.07%
21 | CN1CCOC(CN(C(=O)CC2CCCC2)c2nccs2)C1 (configuration not stated) | -0.692% | 0% | 6.23% | 8.01% | 0.464% | -4.25% | -2.69% | 7.78% | -3.96% | -6.1% | 2.72%
22 | Cc1ccc(-n2nnc(CC(=O)N3CCSCC3)c2C)cc1 | -3.7% | 20.8% | -1.3% | 11.8% | 3.83% | -5.52% | 11.2% | -2.27% | 5.38% | 21% | -9.71%

Source: ChEMBL document CHEMBL3988442, “University of Dundee, Small-Polar-MMV Screening Library” (2021)
